# Results from PubChem BioAssay AID1751 (National Center for Advancing Translational Sciences (NCATS), 2009).
# Values joined by “and” are separate entries in the source; they are usually repeats but may differ in a detail not shown here. Equal entries are not always repeated. Records with an inconclusive call do not appear. Active and inactive are the calls of the source. Calls come from the whole dose curve; as a rule, active = well fitted activation curve with a large enough effect; inconclusive = small, poorly fitted or top-dose-only effect; inactive = no such curve, though single readings can be large or run the other way.
# Target: Pyruvate kinase PKM (Homo sapiens) (UniProt P14618)
# Test: Confirmation Concentration-Response Assay for Activators of Human Muscle isoform 2 Pyruvate Kinase
# Settings: purified hPK-M2, Kinase-Glo ATP luminescence, 1 h; series mostly up to 57.5 µM
# Source text: NIH Chemical Genomics Center [NCGC] Matthew G. Vander Heiden, M.D., Ph.D. [Harvard Medical School, 77 Avenue Louis Pasteur, Boston, MA 02115] MLPCN Grant: 1 R03 MH085679-01 NCGC Assay Overview: Human pyruvate kinase muscle 2 (hPK-M2) enzyme was supplied as a highly purified (>95% pure) preparation from Harvard Medical School and assayed for its ability to generate ATP from ADP using phosphoenolpyruvate (PEP) as a substrate. ATP generation was detected in a coupled reaction by luciferase-mediated luminescence, an ATP-dependent process. Pyruvate kinase substrates, PEP and ADP, were present in the assay at Km and approximately 10-fold below Km respectively. The enzyme was assayed at an intermediate level of activity to screen for both inhibitors and activators.
# NCGC Assay Protocol Summary: Three uL of substrate mix (at r.t.) in assay buffer (50 mM Imidazole pH7.2, 50 mM KCl, 7 mM MgCl2, 0.01% Tween 20, 0.05% BSA) was dispensed into white solid bottom 1,536 well microtiter plates so that the final concentrations of substrates in the assay were 0.1 mM ADP and 0.5 mM PEP. 23 nL of compound were delivered by a pin tool and 1 uL of enzyme mix (final concentration of 0.1 nM) in assay buffer (4 degree Celsius) was added. Plates were incubated at room temperature for 1 hour. Two uL of detection mix (Kinase-Glo, Promega; at 4 degree Celsius protected from light) was added and luminescence read by a ViewLux (Perkin Elmer) at 1 second exposure/plate. Data were normalized to the uninhibited (column 3) and AC100 inhibition (no enzyme in column 2). To monitor activation, the first column contained a titration of the activator, NCGC00031955-03 (16-point 1:2 dilutions in duplicate starting at 57 uM) and the first 16 rows of column 4 contained 57 uM of NCGC00031955-03.
# Chain of Pyruvate kinase PKM (Homo sapiens) (P14618 whole entry, looked up, canonical isoform): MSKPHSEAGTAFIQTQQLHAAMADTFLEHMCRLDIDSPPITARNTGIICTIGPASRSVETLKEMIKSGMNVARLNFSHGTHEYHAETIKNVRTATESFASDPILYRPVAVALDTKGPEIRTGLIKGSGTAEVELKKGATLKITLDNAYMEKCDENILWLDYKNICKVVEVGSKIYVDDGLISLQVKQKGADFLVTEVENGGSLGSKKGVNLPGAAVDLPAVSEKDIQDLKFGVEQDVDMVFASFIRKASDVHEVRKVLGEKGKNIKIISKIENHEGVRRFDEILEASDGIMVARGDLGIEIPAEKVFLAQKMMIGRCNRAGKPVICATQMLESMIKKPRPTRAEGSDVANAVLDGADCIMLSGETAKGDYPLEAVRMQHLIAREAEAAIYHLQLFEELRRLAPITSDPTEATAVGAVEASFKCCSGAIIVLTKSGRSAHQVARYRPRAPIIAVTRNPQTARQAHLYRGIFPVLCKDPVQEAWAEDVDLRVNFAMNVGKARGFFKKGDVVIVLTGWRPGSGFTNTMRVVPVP
row,Compound,Potency
1,Cc1cc2c(s1)c1cnn(Cc3cccc(Cn4ncc5c6sc(C)cc6n(C)c5c4=O)c3F)c(=O)c1n2C,16000 nM (active)
2,O=S(=O)(c1ccc(F)cc1)N1CCN(S(=O)(=O)c2ccc3c(c2)OCCO3)CC1,56.6 nM (active)
3,O=C1CN(S(=O)(=O)c2c(F)cccc2F)CCN1S(=O)(=O)c1ccc2c(c1)OCCO2,89.7 nM (active)
4,COc1ccc(S(=O)(=O)N2CCN(S(=O)(=O)c3c(F)cccc3F)CC2)cc1,56.6 nM (active)
5,Cc1cc2c(s1)c1cnn(Cc3ccccc3)c(=O)c1n2C,45 nM (active)
6,Cc1cc2c(s1)c1cnn(Cc3cccc(F)c3F)c(=O)c1n2C,113 nM (active)
7,O=S(=O)(c1ccc2c(c1)OCCO2)N1CCN(S(=O)(=O)c2cccc[n+]2[O-])CC1,8970 nM (active)
8,O=S(=O)(c1ccc2c(c1)OCCO2)C1CCN(S(=O)(=O)c2c(F)cccc2F)CC1,713 nM (active)
9,Cn1c2cc(S(C)=O)sc2c2cnn(Cc3ccccc3F)c(=O)c21 (stereo not given),16 nM (active)
10,S=C1NC(c2ccccc2)N2C(=S)NC(c3ccccc3)N12 (stereo not given),inactive
11,Cc1cc2c(s1)c1cnn(Cc3ccccc3F)c(=O)c1n2C(C)C,inactive
12,Cc1cc2c(s1)c1cnn(Cc3c(F)cccc3Cl)c(=O)c1n2C,40.1 nM (active)
13,Cc1cc2c(s1)c1cnn(Cc3ccccc3F)c(=O)c1n2C,40.1 nM (active)
14,COc1ccc2c(c1)CCc1c(C(=O)NC3CCCCC3)noc1-2,inactive
15,Cc1sc2ncnc(OCC(=O)N3CCN(S(=O)(=O)c4ccc(Cl)cc4)CC3)c2c1C,inactive
16,CC(C)c1cc2c(s1)c1cnn(Cc3ccccc3F)c(=O)c1n2C,101 nM (active)
17,COc1cc(F)c(S(=O)(=O)N2CCN(S(=O)(=O)c3ccc4c(c3)OCCO4)CC2)c(F)c1,17.9 nM (active)
18,CC(O)c1cc2c(s1)c1cnn(Cc3ccccc3F)c(=O)c1n2C (stereo not given),113 nM (active)
19,O=C1CN(S(=O)(=O)c2ccc3c(c2)OCCO3)CCN1S(=O)(=O)c1c(F)cccc1F,2250 nM (active)
20,Cc1cccc(NC(=O)c2cnc3ccccn3c2=O)c1,inactive

row,Compound,Potency
1,CCCc1noc(-c2ccc(-c3ccccc3)cc2)n1,inactive
2,CCn1c2cc(C)sc2c2cnn(Cc3ccccc3F)c(=O)c21,4010 nM (active)
3,Cc1cc2c(s1)c1cnn(Cc3c(F)cccc3F)c(=O)c1n2C,25.3 nM (active)
4,O=S(=O)(c1ccc2c(c1)OCCO2)N1CCN(S(=O)(=O)c2ccc(F)cc2F)CC1,63.5 nM (active)
5,O=S(=O)(NC1CCN(S(=O)(=O)c2ccc3c(c2)OCCO3)C1)c1c(F)cccc1F (stereo not given),17900 nM (active)
6,Cn1c2cc([N+](=O)[O-])sc2c2cnn(Cc3ccccc3F)c(=O)c21,12.7 nM (active)
7,Cc1ccc(NS(=O)(=O)c2ccc3c(c2)CCC(=O)N3)cc1C,163 nM (active)
8,Cc1ccc(Cn2ncc3c4sc(C)cc4n(C)c3c2=O)cc1,225 nM (active)
9,O=S(=O)(NCCCCNS(=O)(=O)c1c(F)cccc1F)c1ccc2c(c1)OCCO2,5050 nM (active)
10,O=S(=O)(NCCCCCNS(=O)(=O)c1c(F)cccc1F)c1ccc2c(c1)OCCO2,2010 nM (active)
11,COc1cc2c(s1)c1cnn(Cc3ccccc3F)c(=O)c1n2C,40.1 nM (active)
12,O=S(=O)(c1ccc2c(c1)OCCO2)N1CCN(S(=O)(=O)c2cc(F)c(F)cc2F)CC1,71.3 nM (active)
13,O=S(=O)(NCCNS(=O)(=O)c1c(F)cccc1F)c1ccc2c(c1)OCCO2,20100 nM (active)
14,O=C1NC(=S)S/C1=C1\Sc2ccccc2N1CCCS(=O)(=O)O,inactive
15,O=S(=O)(NCCCCCCNS(=O)(=O)c1c(F)cccc1F)c1ccc2c(c1)OCCO2,4010 nM (active)
16,O=S(=O)(NCC1CN(S(=O)(=O)c2ccc3c(c2)OCCO3)C1)c1c(F)cccc1F,4010 nM (active)
17,O=S(=O)(NC1CCC(NS(=O)(=O)c2c(F)cccc2F)CC1)c1ccc2c(c1)OCCO2 (stereo not given),1.27 µM (active) and 22.5 µM (active)
18,Cc1ccc(S(=O)(=O)N2CCCN(S(=O)(=O)c3ccc4c(c3)OCCO4)CC2)cc1,398 nM (active)
19,Cn1ccc2cc(S(=O)(=O)N3CCN(S(=O)(=O)c4c(F)cccc4F)CC3)ccc21,318 nM (active)
20,COc1ccc2nc3sc(C(=O)NCc4cccs4)c(N)c3cc2c1,inactive
